Laboratory results: PubChem BioAssay (Tox21)
Results filed as inconclusive are left out. A call without a number means that no potency is given here. Unmarked numbers belong to inactive results. Active and inactive are the calls of the source. Unless noted, calls come from the whole dose curve.

Assays:
[1] = qHTS assay to identify small molecule antagonists of the vitamin D receptor (VDR) signaling pathway - cell viability counter screen (AID 743225; active = well fitted curve in the direction sought with a large enough effect in the repeat runs; an effect the other way counts as inactive or inconclusive; note: nearly all actives have a fitted effect of over 50% in size; note: potency is the fitted concentration of half-maximal effect)
Outline: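 Same-well multiplex: following 16 h treatment of HEK 293T cells carrying a UAS-driven beta-lactamase reporter with compound and agonist (3 nM final), and a 2 h FRET substrate step, CellTiter-Glo was added and luminescence read after 30 min.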

[2] = qHTS assay to identify small molecule agonists of the NFkB signaling pathway - cell viability counter screen (AID 1159515); note: nearly all actives have a fitted effect of over 55% in size; note: potency is the fitted concentration of half-maximal effect
Outline: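 NFkB-bla ME-180 cells, 2,000/well, plated overnight at 37 C; compound added for 5 hr at 37 C. Viability read in the same wells as the bla reporter, by CellTiter-Glo luminescence after 30 min at room temperature.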

[3] = qHTS assay to identify small molecule agonists of the endoplasmic reticulum stress response signaling pathway (AID 1159516; active = well fitted activation curve with a large enough effect in the signal ratio in the repeat runs, not every such curve was filed as active; the % refers to the signal ratio)
Outline: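 CellSensor ESRE-bla HeLa cells, 1,500 per well, plated overnight, then exposed to compounds for 5 hr at 37 C. Beta-lactamase reporter read with LiveBLAzer B/G FRET substrate after 2 hr at room temperature, 405 nm excitation, 460 and 530 nm emission.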

[4] = qHTS assay to identify small molecule agonists of the AP-1 signaling pathway (AID 1159526)
[5] = target: Retinoic acid receptor RXR-alpha (Homo sapiens) (UniProt P19793); test: qHTS assay to identify small molecule agonists of the RXR signaling pathway (AID 1159527); note: nearly all actives have a fitted effect of over 35% in size
Outline: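 Compounds in DMSO were added to RXR-alpha-UAS-bla HEK 293T cells kept in 2% charcoal-stripped serum, and incubated 16 hr at 37 C with 5% CO2. Reporter signal came from a 2 hr B/G FRET substrate step.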

[6] = qHTS assay to identify small molecule agonists of the RXR signaling pathway - cell viability counter screen (AID 1159529; active = well fitted curve in the direction sought with a large enough effect in the repeat runs; an effect the other way counts as inactive or inconclusive; note: nearly all actives have a fitted effect of over 50% in size; note: potency is the fitted concentration of half-maximal effect)
Outline: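 Counter screen: CellTiter-Glo luminescence. Cells: RXR-alpha-UAS-bla HEK 293T. Medium: 2% charcoal-stripped FBS. Treatment: 16 h, 37 C. Reagent incubation: 30 min, RT.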

[7] = qHTS assay to identify small molecule agonists of the AP-1 signaling pathway - cell viability counter screen (AID 1159525); note: nearly all actives have a fitted effect of over 55% in size
Outline: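 ME-180 AP-1-bla, 2500 cells/well, Opti-MEM + 0.5% dialyzed FBS; overnight 37 °C; cpd 15-pt titration, 5 h 37 °C; CellTiter-Glo 30 min RT; luminescence read; normalised to TOAB and DMSO controls.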

[8] = target: Nuclear receptor ROR-gamma (Homo sapiens) (UniProt P51449); test: qHTS assay to identify small molecule antagonists of the retinoid-related orphan receptor gamma (ROR-gamma) signaling pathway (AID 1159521; active = well fitted curve in the direction sought with a large enough effect in the repeat runs; an effect the other way counts as inactive or inconclusive; note: nearly all actives have a fitted effect of over 50% in size; note: potency is the fitted concentration of half-maximal effect)
Outline: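 Inducible-expression reporter assay: doxycycline (1 uM final) switched on RORγ in CHO cells bearing a ROR response element-luciferase construct, with test compounds present from 2 h beforehand. Decreased luminescence after 16 h defined antagonist activity.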

[9] = qHTS assay to identify small molecule antagonists of the retinoid-related orphan receptor gamma (ROR-gamma) signaling pathway - cell viability counter screen (AID 1159520; active = well fitted curve in the direction sought with a large enough effect in the repeat runs; an effect the other way counts as inactive or inconclusive; note: nearly all actives have a fitted effect of over 50% in size)
Outline: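 Tet-on ROR gamma CHO cells (1,000/well) were plated 4 hr, given compounds in DMSO for 2 hr at 37 C, then induced with 1 uM final doxycycline for 16 hr. Viability was read as ATP by CellTiter-Glo luminescence after 30 min.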

Retinoic acid receptor RXR-alpha (Homo sapiens), sequence (P19793 whole entry, looked up): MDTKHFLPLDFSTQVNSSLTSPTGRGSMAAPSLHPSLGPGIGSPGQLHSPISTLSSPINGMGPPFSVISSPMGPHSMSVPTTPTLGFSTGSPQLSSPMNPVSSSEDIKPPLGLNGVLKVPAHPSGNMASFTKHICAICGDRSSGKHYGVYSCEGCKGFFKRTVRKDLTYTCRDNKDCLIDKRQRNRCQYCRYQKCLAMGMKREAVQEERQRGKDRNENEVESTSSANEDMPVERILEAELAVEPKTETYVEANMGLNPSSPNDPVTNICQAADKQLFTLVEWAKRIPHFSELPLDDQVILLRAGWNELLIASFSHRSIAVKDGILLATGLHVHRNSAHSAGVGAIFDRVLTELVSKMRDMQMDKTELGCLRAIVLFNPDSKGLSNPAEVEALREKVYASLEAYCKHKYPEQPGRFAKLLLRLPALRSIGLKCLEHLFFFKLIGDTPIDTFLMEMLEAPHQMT

CCCCCCCC
Potency [1]: inactive | Potency [2]: inactive | Potency [3]: inactive | Potency [4]: inactive | Potency [5]: inactive | Potency [6]: inactive

O=C(Nc1ccc2c(O)c(N=Nc3ccc(N=Nc4ccc(S(=O)(=O)O)cc4)cc3)c(S(=O)(=O)O)cc2c1)c1ccccc1
Potency [2]: inactive | Potency [3]: inactive | Potency [7]: inactive | Potency [5]: inactive | Potency [6]: inactive

CNC(=O)c1ccccc1Sc1ccc2c(/C=C/c3ccccn3)n[nH]c2c1
Potency [2]: inactive | Potency [3]: inactive | Potency [8]: inactive | Potency [7]: inactive | Potency [4]: inactive

O=C1CCc2ccc(OCCCCN3CCN(c4cccc(Cl)c4Cl)CC3)cc2N1
Potency [1]: 10.7 µM (active) | Potency [2]: 26.8 µM (active) | Potency [3]: inactive | Potency [9]: inactive | Potency [7]: inactive | Potency [6]: 23.9 µM (active)

Oc1c(I)cc(Cl)c2cccnc12
Potency [1]: inactive | Potency [2]: inactive | Potency [3]: inactive | Potency [8]: 54.4 µM (active) | Potency [6]: 1.09 µM (active)

O=C(/C=C/c1ccc(O)c(O)c1)O[C@@H](C(=O)O)[C@@H](OC(=O)/C=C/c1ccc(O)c(O)c1)C(=O)O
Potency [2]: inactive | Potency [3]: inactive | Potency [8]: inactive | Potency [7]: inactive | Potency [4]: inactive | Potency [5]: inactive | Potency [6]: inactive

CC[N+](CC)(CC)CCOc1ccc(/C=C/c2ccccc2)cc1
Potency [2]: inactive | Potency [3]: inactive | Potency [4]: inactive | Potency [6]: inactive

Nc1nc(-c2ccccc2)cs1
Potency [1]: inactive | Potency [2]: inactive | Potency [3]: inactive | Potency [7]: inactive | Potency [5]: inactive | Potency [6]: inactive

COC(=O)c1ccccc1OC
Potency [1]: inactive | Potency [2]: inactive | Potency [3]: inactive | Potency [9]: inactive | Potency [4]: inactive | Potency [5]: inactive | Potency [6]: inactive

OC[C@@H](O)[C@@H](O)CO
Potency [1]: inactive | Potency [2]: inactive | Potency [3]: inactive | Potency [8]: inactive | Potency [7]: inactive | Potency [4]: inactive | Potency [5]: inactive | Potency [6]: inactive

COC(=O)c1ccccc1C
Potency [2]: inactive | Potency [3]: inactive | Potency [8]: inactive | Potency [7]: inactive | Potency [4]: inactive | Potency [5]: inactive | Potency [6]: inactive

C=C(CC)C(=O)c1ccc(OCC(=O)O)c(Cl)c1Cl
Potency [1]: inactive | Potency [2]: inactive | Potency [3]: inactive | Potency [8]: 54.1 µM (active) | Potency [6]: inactive

C[C@H]1NCc2cc(-c3ccc4c(=O)c(C(=O)O)cn(C5CC5)c4c3OC(F)F)ccc21
Potency [2]: inactive | Potency [3]: inactive | activation [4]: -2.94% [at 15.8 µM] | activation [5]: -4.06% [at 15.8 µM]

O=C(O)CCN(C1(C(=O)NO)CCCC1)S(=O)(=O)c1ccc(Oc2ccc(F)cc2)cc1
Potency [1]: inactive | Potency [2]: inactive | Potency [3]: inactive | Potency [7]: inactive | Potency [4]: inactive | Potency [6]: inactive

CCCCCCCC/C=C\CCCCCCCCN
Potency [2]: inactive | Potency [3]: inactive | Potency [8]: inactive | Potency [7]: inactive | Potency [4]: inactive | Potency [5]: inactive | Potency [6]: inactive

C=CC(=O)OCCOC(=O)C=C
Potency [1]: inactive | Potency [2]: inactive | Potency [3]: inactive | Potency [9]: inactive | Potency [4]: inactive | Potency [6]: inactive

Clc1nnc(Cl)c2ccccc12
Potency [2]: inactive | Potency [3]: inactive | Potency [8]: inactive | Potency [7]: inactive | Potency [4]: inactive

CC(C)(C)C1CCC(=O)CC1
Potency [2]: 54.9 µM (active) | Potency [3]: inactive | Potency [8]: inactive | Potency [7]: inactive | Potency [6]: inactive

C#C[C@]1(O)CC[C@H]2[C@@H]3[C@H](C)CC4=C(CCC(=O)C4)[C@H]3CC[C@@]21C
Potency [1]: inactive | Potency [2]: inactive | Potency [3]: inactive | Potency [7]: inactive | Potency [4]: inactive | Potency [6]: inactive

Cc1c(C)c([N+](=O)[O-])c(C(C)(C)C)c([N+](=O)[O-])c1C
Potency [2]: inactive | Potency [3]: inactive | Potency [8]: inactive | Potency [7]: inactive | Potency [4]: inactive | Potency [6]: 43.6 µM (active)

C=CCCC(=O)/C=C/C1C(C)=CCCC1(C)C (stereo not given)
Potency [1]: inactive | Potency [2]: inactive | Potency [3]: inactive | Potency [7]: inactive | Potency [4]: inactive | Potency [5]: inactive

COc1cccc(OC)c1C(=O)O
Potency [1]: inactive | Potency [2]: inactive | Potency [3]: inactive | Potency [7]: inactive | Potency [4]: inactive | Potency [5]: inactive | Potency [6]: inactive

CC1(C)[C@@H](O)CC[C@]2(C)[C@H]3C(=O)C=C4[C@@H]5C[C@@](C)(C(=O)O)CC[C@]5(C)CC[C@@]4(C)[C@]3(C)CC[C@@H]12
Potency [1]: inactive | Potency [2]: inactive | Potency [3]: inactive | Potency [8]: inactive | Potency [5]: inactive | Potency [6]: inactive

CCCCCC/C=C\CCCCCCCC(=O)O
Potency [2]: inactive | Potency [3]: inactive | Potency [9]: inactive | Potency [6]: inactive

CCc1ccc(Br)cc1
Potency [1]: inactive | Potency [2]: inactive | Potency [3]: inactive | Potency [8]: inactive | Potency [7]: inactive | Potency [4]: inactive | Potency [5]: inactive | Potency [6]: inactive

CC1=CCC(=C(C)C)CC1
Potency [1]: inactive | Potency [2]: inactive | Potency [3]: inactive | Potency [9]: inactive | Potency [4]: inactive | Potency [5]: inactive | Potency [6]: inactive

CCC(=O)OC(=O)CC
Potency [1]: inactive | Potency [2]: inactive | Potency [3]: inactive | Potency [8]: inactive | Potency [7]: inactive | Potency [4]: inactive | Potency [6]: 43.3 µM (active)

CC(C)(C)NSc1nc2ccccc2s1
Potency [2]: inactive | Potency [3]: inactive | Potency [8]: inactive | Potency [7]: inactive | Potency [6]: inactive

CCC(CC)(CC(=O)Nc1cccc(/C=C/c2nc(C3CCC3)cs2)c1)C(=O)O
Potency [1]: inactive | Potency [2]: inactive | Potency [3]: inactive | Potency [7]: inactive | Potency [4]: inactive | Potency [6]: inactive

O=C(O)c1ccc2cc(C(=O)O)ccc2c1
Potency [1]: inactive | Potency [2]: inactive | Potency [3]: inactive | Potency [8]: inactive | Potency [7]: inactive | Potency [4]: inactive | Potency [5]: inactive | Potency [6]: inactive
